Test results published in PubChem BioAssay (EPA / NIEHS).
Values joined by “and” are separate entries in the source; they are usually repeats but may differ in a detail not shown here. Identical values can stand only once. Some compounds were tested as several samples or in several runs, with calls that do not always agree. Active and inactive are the calls of the source. How the source made its calls: active means hit-call score of the fitted dose curve at least 0.9, where 1 is the maximum; inactive means score below 0.9.

What was measured:
[1] = read-out: Interferon-gamma inducible Protein 10 (IP10), CXCL10 (gene 3627); assay: BSK_hDFCGF_IP10: BioMAP Diversity Plus: hDFCGF Assay for Interferon-gamma inducible Protein 10 (IP10) Biomarker Activity (AID 2283053); settings: primary human foreskin fibroblasts; actives raise or lower the signal
Method in brief: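 ELISA quantification of IP-10 after a 24 h chemical exposure of human dermal foreskin fibroblast primary cultures. Both increases and decreases versus DMSO fitted.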

[2] = read-out: Urokinase-type plasminogen activator receptor (uPAR), PLAUR (gene 5329); assay: BSK_CASM3C_uPAR: BioMAP Diversity Plus: CASM3C Assay for Urokinase-type plasminogen activator receptor (uPAR) Biomarker Activity (AID 2283054); settings: primary human coronary artery smooth muscle cells; actives raise or lower the signal;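 further: cell-surface uPAR protein level quantified by ELISA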
[3] = read-out: Vascular cell adhesion molecule 1 (VCAM1), VCAM1 (gene 7412); assay: BSK_CASM3C_VCAM1: BioMAP Diversity Plus: CASM3C Assay for Vascular cell adhesion molecule 1 (VCAM1) Biomarker Activity (AID 2283055); settings: primary human coronary artery smooth muscle cells; actives raise or lower the signal;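 further: VCAM-1 protein level quantified by ELISA on the cells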
[4] = read-out: Collagen III, COL3A1 (gene 1281); assay: BSK_hDFCGF_CollagenIII: BioMAP Diversity Plus: hDFCGF Assay for Collagen III Biomarker Activity (AID 2283056); settings: primary human foreskin fibroblasts; actives raise or lower the signal
Method in brief: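 Human foreskin fibroblast primary cultures sampled 24 h after dosing; Collagen III quantified by ELISA. Signal fitted bidirectionally against DMSO baseline.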

[5] = read-out: Epidermal growth factor receptor (EGFR), EGFR (gene 1956); assay: BSK_hDFCGF_EGFR: BioMAP Diversity Plus: hDFCGF Assay for Epidermal growth factor receptor (EGFR) Biomarker Activity (AID 2283057); settings: primary human foreskin fibroblasts; actives raise or lower the signal
Method in brief: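 EGFR levels by ELISA in human dermal fibroblast cultures, 24 h post-treatment, fitted bidirectionally versus DMSO. Parallel wells stained with sulforhodamine B to detect overt cytotoxicity.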

[6] = read-out: Interleukin-8 (IL8), CXCL8 (gene 3576); assay: BSK_hDFCGF_IL8: BioMAP Diversity Plus: hDFCGF Assay for Interleukin-8 (IL8) Biomarker Activity (AID 2283058); settings: primary human foreskin fibroblasts; actives raise or lower the signal
Method in brief: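 Primary human foreskin fibroblasts (hDFCGF system) dosed with chemical; IL-8 measured by ELISA 24 hours later. Bidirectional curve fitting relative to DMSO baseline; cytotoxicity tracked in parallel cultures by SRB total protein staining.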

[7] = BSK_hDFCGF_Proliferation: Cell Proliferation Assessment in the BioMAP Diversity Plus: hDFCGF Assay (AID 2283059); settings: primary human foreskin fibroblasts;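 further: curves fitted for both rise and fall of signal versus DMSO baseline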
Method in brief: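 This proliferation readout used SRB total-protein staining of human foreskin fibroblasts […], normalized to DMSO with bidirectional curve fitting.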

[8] = read-out: Macrophage colony-stimulating factor (MCSF), CSF1 (gene 1435); assay: BSK_hDFCGF_MCSF: BioMAP Diversity Plus: hDFCGF Assay for Macrophage colony-stimulating factor (MCSF) Biomarker Activity (AID 2283060); settings: primary human foreskin fibroblasts; actives raise or lower the signal
Method in brief: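 Human foreskin fibroblast primary cultures; M-CSF measured by ELISA 24 hours after chemical dosing. Bidirectional fitting relative to DMSO, with overt cytotoxicity tracked by parallel SRB total-protein staining (0.1% SRB, 10% TCA fixation, 560 nm).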

[9] = BSK_hDFCGF_SRB: Viability Assessment in the BioMAP Diversity Plus: hDFCGF Assay (AID 2283061); settings: primary human foreskin fibroblasts;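 further: cells exposed to compound for 24 h before the read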
Method in brief: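 Human foreskin fibroblasts in 96-well plates were treated 24 h. Total protein was measured by 0.1% SRB staining after 10% TCA fixation, read at 560 nm. Data were fitted bidirectionally against DMSO.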

[10] = read-out: TIMP metallopeptidase inhibitor 1 (TIMP1), TIMP1 (gene 7076); assay: BSK_hDFCGF_TIMP1: BioMAP Diversity Plus: hDFCGF Assay for TIMP metallopeptidase inhibitor 1 (TIMP1) Biomarker Activity (AID 2283062); settings: primary human foreskin fibroblasts; actives raise or lower the signal
Method in brief: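 Human foreskin fibroblast primary cultures dosed for 24 h; secreted/surface TIMP-1 quantified by ELISA. Bidirectional curve fitting against DMSO baseline; cytotoxicity tracked in parallel cultures by SRB total-protein staining.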

[11] = read-out: Monokine induced gamma interferon (MIG), CXCL9 (gene 4283); assay: BSK_hDFCGF_MIG: BioMAP Diversity Plus: hDFCGF Assay for Monokine induced gamma interferon (MIG) Biomarker Activity (AID 2283063); settings: primary human foreskin fibroblasts; actives raise or lower the signal
Method in brief: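 MIG/CXCL9 measured by ELISA 24 h after dosing primary human skin fibroblasts. Activity fitted in both directions against DMSO controls. Cytotoxicity was checked in parallel cultures by SRB staining read at 560 nm.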

[12] = read-out: Matrix Metallopeptidase 1 (MMP1), MMP1 (gene 4312); assay: BSK_hDFCGF_MMP1: BioMAP Diversity Plus: hDFCGF Assay for Matrix Metallopeptidase 1 (MMP1) Biomarker Activity (AID 2283064); settings: primary human foreskin fibroblasts; actives raise or lower the signal
Method in brief: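 ELISA read-out of MMP1 from human foreskin fibroblasts (primary skin cells), 24 h post-dose. Gain or loss of signal was fitted bidirectionally versus DMSO negative control; cytotoxicity was checked by SRB in parallel cultures.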

[13] = read-out: Vascular cell adhesion molecule 1 (VCAM1), VCAM1 (gene 7412); assay: BSK_hDFCGF_VCAM1: BioMAP Diversity Plus: hDFCGF Assay for Vascular cell adhesion molecule 1 (VCAM1) Biomarker Activity (AID 2283065); settings: primary human foreskin fibroblasts; actives raise or lower the signal;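 on AC50: VCAM-1 protein level quantified by ELISA after 24 h chemical exposure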
Method in brief: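 Human foreskin fibroblast primary cells dosed with chemical, VCAM-1 measured by ELISA at 24 h. Bidirectional curve fitting relative to DMSO as negative control/baseline.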

[14] = read-out: Plasminogen activator inhibitor-1 (PAI1), SERPINE1 (gene 5054); assay: BSK_hDFCGF_PAI1: BioMAP Diversity Plus: hDFCGF Assay for Plasminogen activator inhibitor-1 (PAI1) Biomarker Activity (AID 2283066); settings: primary human foreskin fibroblasts; actives raise or lower the signal
Method in brief: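 PAI-1 levels in human dermal foreskin fibroblasts were quantified by ELISA 24 h after dosing, with gain or loss analysed against DMSO. Overt cytotoxicity was checked by sulforhodamine B total-protein staining in parallel cultures.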

[15] = read-out: Intercellular Adhesion Molecule 1 (ICAM1), ICAM1 (gene 3383); assay: BSK_KF3CT_ICAM1: BioMAP Diversity Plus: KF3CT Assay for Intercellular Adhesion Molecule 1 (ICAM1) Biomarker Activity (AID 2283067); settings: primary human keratinocytes with fibroblasts; actives raise or lower the signal
Method in brief: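 Human keratinocyte–foreskin fibroblast co-culture was treated for 24 h. Cell-surface ICAM-1 was quantified by ELISA, fitted bidirectionally relative to DMSO. Cytotoxicity was checked in parallel cultures by SRB total-protein staining.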

[16] = read-out: Interferon-gamma inducible Protein 10 (IP10), CXCL10 (gene 3627); assay: BSK_KF3CT_IP10: BioMAP Diversity Plus: KF3CT Assay for Interferon-gamma inducible Protein 10 (IP10) Biomarker Activity (AID 2283068); settings: primary human keratinocytes with fibroblasts; actives raise or lower the signal
Method in brief: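 Signal is secreted/surface IP-10 by ELISA in a human primary skin co-culture of keratinocytes and foreskin fibroblasts, taken 24 h post-dosing; DMSO served as negative control.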

[17] = BSK_KF3CT_SRB: Viability Assessment in the BioMAP Diversity Plus: KF3CT Assay (AID 2283069); settings: primary human keratinocytes with fibroblasts;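 further: read 24 h after compound addition; fitted for both signal gain and loss against DMSO baseline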
Method in brief: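 SRB read-out at 560 nm (0.1% stain, TCA-fixed cells) gauges overt cytotoxicity in a human skin keratinocyte–fibroblast co-culture 24 h post-dosing. Signal change was fitted bidirectionally relative to DMSO control.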

[18] = read-out: Interleukin-1 alpha (IL1a), IL1A (gene 3552); assay: BSK_KF3CT_IL1a: BioMAP Diversity Plus: KF3CT Assay for Interleukin-1 alpha (IL1a) Biomarker Activity (AID 2283070); settings: primary human keratinocytes with fibroblasts; actives raise or lower the signal
Method in brief: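 Primary skin co-culture (keratinocytes, foreskin fibroblasts), 24 h exposure; ELISA for IL-1a; bidirectional curve fit vs DMSO.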

[19] = read-out: Transforming growth factor beta 1 (TGFb1), TGFB1 (gene 7040); assay: BSK_KF3CT_TGFb1: BioMAP Diversity Plus: KF3CT Assay for Transforming growth factor beta 1 (TGFb1) Biomarker Activity (AID 2283072); settings: primary human keratinocytes with fibroblasts; actives raise or lower the signal
Method in brief: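 ELISA quantifies TGF-b1 at 24 h post-dose in a primary human skin co-culture of keratinocytes and fibroblasts, with gain or loss judged against DMSO. Parallel SRB total-protein staining flags overt cytotoxicity.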

[20] = read-out: TIMP metallopeptidase inhibitor 2 (TIMP2), TIMP2 (gene 7077); assay: BSK_KF3CT_TIMP2: BioMAP Diversity Plus: KF3CT Assay for TIMP metallopeptidase inhibitor 2 (TIMP2) Biomarker Activity (AID 2283071); settings: primary human keratinocytes with fibroblasts; actives raise or lower the signal
Method in brief: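 TIMP-2 measured by ELISA at 24 h in human keratinocyte/fibroblast primary co-cultures exposed to chemicals. Both increases and decreases were fitted against DMSO. Parallel cultures were stained with SRB for total protein as an overt-cytotoxicity check.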

Measured: AC50

NC(=O)NN=Cc1ccc([N+](=O)[O-])o1
active: [7] 27.8 µM
not listed: [20]
inactive: all other assays above

OC(O)(C(F)C(O)(O)C(F)(F)F)C(F)(F)F
active: [1] 19.6 µM | [7] 9.21 µM and 7.73 µM | [11] 30 µM and 36.3 µM | [13] 1.12 µM and 13 µM
inactive: [1] | [2] | [3] | [5] | [6] | [8] | [9] | [10] | [12] | [14] | [15] | [16] | [17] | [18] | [20]

COCc1nnc(-c2ccc[n+]([O-])c2)n1-c1c(Cl)c(Cl)cc2[nH]c(=O)c(=O)[nH]c12
inactive: all assays above

O=C(O)[C@H](O)[C@@H](O)C(=O)O
not listed: [12]
inactive: all other assays above

Cc1ccc(S(=O)(=O)NC(=O)NN2CCCCCC2)cc1
not listed: [12]
inactive: all other assays above

OCCC(F)(F)C(F)(F)C(F)(F)C(F)(F)F
inactive: [1] | [2] | [3] | [4] | [5] | [6] | [7] | [8] | [9] | [11] | [12] | [13] | [14] | [15] | [16] | [17] | [18] | [20]
active: [18] 8.32 µM

O=S1(=O)CCCO1
not listed: [10] | [12]
inactive: all other assays above
